# Only some compounds are listed: those with a hit (about 4.5% of all), similar ones and a draw of the others.
# hcDAF12 agonist: activators of H. contortus DAF-12 nuclear receptor; HEK293 hcDAF-12 lit1-tk-luc reporter, luminescence; 0% DMSO, 100% Δ7-dafachronic acid; activation, % at 6.8 µM; hit rate 1.4% among 370,000; AID 652067;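 active = activation above the mean of all tested compounds plus 3 SD, cut at about 5.5% in these data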
# ssDAF-12 act: activators of S. stercoralis DAF-12 nuclear receptor; HEK293 ssDAF-12/GRIP1 lit1-tk-luc reporter, luminescence; % of 3 µM dafachronic acid response; hit rate 1% among 370,000; activation, % at 6.8 µM;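 active = activation above the mean over all tested compounds plus 3 SD, cut at about 0.9% in these data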
# FXN GAA850 act: increases GAA850 frataxin promoter reporter activity; AID 540364; hit rate 0.56% among 360,000; HEK293 lucGAA850 FXN promoter luciferase reporter, 24 h; percent of 10 µM SAHA response; activation, % at 6 µM;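 active = activation above the average of all compounds screened plus 3 SD, cutoff fixed separately per campaign, cut at about 7.5% in these data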
# DAX1 inh-1: inhibitors of DAX1 repression of SF-1 activated StAR promoter; HEK293T StAR-luciferase reporter, SF-1/DAX-1 repression relief; inhibition, % at 6.8 µM; hit rate 1.1% among 370,000; AID 652010;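 active = inhibition above the mean over all tested compounds plus 3 SD, cut at about 3.6% in these data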;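 also: higher inhibition means more luminescence from relief of DAX-1 repression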
# hgDAF12 agonist: hgDAF-12 agonism, primary luciferase screen. HEK293 GAL4-hgDAF12 UAS-luciferase reporter, agonist luminescence; normalized to butyrate control. activation, % at 6.8 µM. hit rate 1.8% among 370,000. AID 687014;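 active = activation above a cutoff set at the mean of all screened compounds plus 3 SD, cut at about 10% in these data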
# DAX1 inh-2: NR0B1 (DAX1) inhibition; inhibition, % at 6.75 µM; P51843; hit rate 0.99% among 340,000; AID 504766; HEK293 Gal4-DAX1 luciferase reporter, luminescence;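 active = inhibition above the mean over all tested compounds plus 3 SD, cut at about 4.2% in these data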;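 also: inhibition shows as a rise in luminescence from relieved DAX1 repression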
# Target sequence (P51843 207-470 limits assumed): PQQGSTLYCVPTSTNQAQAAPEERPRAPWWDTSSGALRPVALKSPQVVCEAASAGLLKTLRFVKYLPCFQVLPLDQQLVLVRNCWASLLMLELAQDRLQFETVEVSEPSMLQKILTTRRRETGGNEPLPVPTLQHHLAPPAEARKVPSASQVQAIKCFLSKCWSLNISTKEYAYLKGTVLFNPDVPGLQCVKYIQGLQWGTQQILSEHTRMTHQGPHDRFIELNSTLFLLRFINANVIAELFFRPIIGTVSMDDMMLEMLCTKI
# GAA30 counter: GAA30 FXN promoter activation counter-screen. hit rate 66% among 1,900. activation, % at 6 µM. HEK293 lucGAA30 FXN promoter luciferase, 24 h; DMSO = 0%, 5 µM ipriflavone = 100%. AID 588350. shares compounds with FXN GAA850 act;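 active = mean activation above the mean of solvent-only control wells plus 3 SD, cut at about 22% in these data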;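 also: counterscreen of GAA850 promoter hits where activity marks nonselective or luminescence artifacts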
# FXN GAA850 conf: GAA850 FXN promoter activation confirmation | AID 588351 | shares compounds with FXN GAA850 act | HEK293 lucGAA850 FXN promoter luciferase reporter, 24 h; 100% = activation by SAHA | activation, % at 6 µM | hit rate 86% among 1,900;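 active = mean activation above a set limit taken from the primary screen, cut at about 8% in these data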
# Hits are given with their value; 0 = inactive; - = no result shown.
SMILES,hcDAF12 agonist,ssDAF-12 act,FXN GAA850 act,DAX1 inh-1,hgDAF12 agonist,DAX1 inh-2,GAA30 counter,FXN GAA850 conf
O=C(CSc1nnc(-c2ccc(O)cc2)o1)N1CCOCC1,0,0,0,0,0,0,-,-
O=C(CSC1=NCCN1)Nc1cccc([N+](=O)[O-])c1,0,0,9.5,0,0,0,43.0,22.3
COc1ccc([C@@H]2[C@@H]3C(=O)N(C(C)(C)C)C(=O)[C@@H]3[C@]3(C)C(=O)N(c4cccc(Br)c4)C(=O)N23)cc1,-,-,11.2,-,-,0,0,0
CN(C)c1nc(OCCNC(=O)COc2ccc(Cl)cc2Cl)nc(N(C)C)n1,0,0,8.3,0,0,0,0,0
CN(C)S(=O)(=O)n1cc(/C=C(\NC(=O)c2ccccc2Cl)C(=O)N2CCCC2)c2ccccc21,0,0,8.8,0,0,0,0,11.5
O=C(NC(=S)Nc1cccc([N+](=O)[O-])c1)c1ccccc1,0,0,0,0,0,-,-,-
NNC(=O)CN1C(c2ccccc2Br)=Nc2ccc(Br)cc2C1c1ccccc1 (stereo unspecified),0,0,9.2,0,0,0,0,8.7
CCc1ccc(OCC(=O)NCc2ccco2)c(Br)c1,0,0,8.6,0,0,0,76.2,24.3
Cc1cccc(S(=O)(=O)Nc2nc3ccccc3nc2NCC2CCCO2)c1 (stereo unspecified),0,0,0,0,0,0,-,-
CCOC(=O)[C@@]12CCC3=C1N(CCC3)C(=O)[C@H](CC(=O)NCc1ccc(OC)c(OC)c1)C2,0,0,-,0,0,-,-,-
Oc1cccc(/C=N/N=C/c2cccc(O)c2O)c1O,0,0,8.9,0,0,0,37.2,17.8
Cc1cc(Cl)c2oc(C(=O)N3CCN(C(=O)c4ccco4)CC3)c(C)c2c1,0,0,9.8,0,0,0,114.3,39.6
CCS(=O)(=O)N1Cc2ccccc2CC1C(=O)NCC12CC3CC(CC(C3)C1)C2 (stereo unspecified),0,0,7.7,0,0,0,0,8.3
O=c1c(Cl)c(NCCCO)cnn1-c1nc2ccccc2[nH]1,0,0,29.3,0,0,0,61.1,54.5
CCCCc1ccc(-c2ccc(Br)cc2)nc1,0,0,8.4,0,0,0,106.7,34.1
COc1ccc(N2C(=O)N3[C@H](c4ccc(Br)cc4)[C@@H]4C(=O)N(C(C)(C)C)C(=O)[C@@H]4[C@]3(Cc3ccccc3)C2=O)cc1,0,0,0,0,0,0,-,-
CC(O)/C=C/c1ccc2ccccc2n1 (stereo unspecified),0,0,0,0,0,0,-,-
COc1ccc(-c2cc(C(=O)NC(C)C)no2)cc1,0,0,8.1,0,10,0,106,32
O=C(O)c1ccc(-c2nc(-c3cccc(C(F)(F)F)c3)cs2)cc1,0,0,0,0,0,0,-,-
Cc1ccc(Cc2c(-c3ccc(F)cc3)nc3ccc(Br)cn23)cc1,0,0,-,0,0,-,-,-
CCOc1ccc(-c2cc(C(C)=O)c3n(c2=O)CCC3)cc1,0,0,-,0,0,-,-,-
CCn1c(-c2ccccc2)csc1=Nc1ccc(O)cc1,0,0,9.3,0,0,0,99.4,36.7
COc1ccc(-c2nc(C#N)c(NCCc3ccccc3)o2)cc1OC,0,0,8.2,0,0,0,99.5,34.4
CN(c1ccc(NC(=O)Cc2cn(C)c3ccccc23)cc1)c1ccccn1,0,0,-,0,0,-,-,-
CCCc1nc2ccc(C(=O)OC)cn2c1Cc1ccccc1C(F)(F)F,0,0,-,0,0,-,-,-
SMILES,hcDAF12 agonist,ssDAF-12 act,FXN GAA850 act,DAX1 inh-1,hgDAF12 agonist,DAX1 inh-2,GAA30 counter,FXN GAA850 conf
C=CCN(Cc1ccc(OC)c(OC)c1)C(=O)c1cc2cc(F)ccc2[nH]1,0,0,13,0,0,0,27,16
NC1(C(=O)O)CSSC1,0,0,9.8,0,0,0,0,24.9
N#Cc1c(F)cccc1N1CCC(C#N)CC1,0,0,0,0,0,0,-,-
COc1ccc(C(=O)CSC#N)cc1OC,0,0,12,0,13,0,0,32
Cc1cc(C)cc(NC(=O)/C=C/c2ccc([N+](=O)[O-])s2)c1,0,0,8.7,0,0,0,0,18.2
CC(C)(C)N1C(=O)[C@H]2[C@@H](c3ccc(Br)cc3)N3C(=O)N(c4cccc(F)c4)C(=O)[C@@]3(C)[C@H]2C1=O,0,0,8.8,0,0,0,33.6,17.9
COc1cccc(C(=O)Oc2c(CN3CCOCC3)cc(Cl)c3cccnc23)c1,0,0,8.2,0,0,0,0,8.3
CN(CC(=O)Nc1cccc(F)c1)C(=O)CCCN1C(=O)c2cccc3cccc(c23)C1=O,0,0,14,0,0,0,30,11
CCOC(=O)[C@@]12CCCC=C1N(CCc1ccc(Cl)cc1)C(=O)[C@H]2CC(=O)N1CCOCC1,0,0,-,0,0,-,-,-
CN(C)c1ccc(/C=C/c2ccncc2)cc1,0,0,0,0,0,0,-,-
C/C(=N\NC(=O)COc1ccc(C(C)(C)C)cc1)c1ccc(-n2ccnc2)cc1,0,0,8.5,0,0,0,94.5,21.6
COC(=O)[C@]12C[C@H](CC(=O)N3CCSCC3)C(=O)N(Cc3ccc4c(c3)OCO4)C1=C[C@H](C(C)C)O[C@@H]2C1CC1,0,0,-,0,0,-,-,-
CCOc1ccc(NS(=O)(=O)c2ccc(C(=O)N(C)CCc3ccc(OC)c(OC)c3)cc2)cc1,0,0,9.7,0,0,0,27,15
Cc1ccc(S(=O)(=O)N(C)C[C@@H]2OCc3ccccc3-c3c(n(C)c4ccccc34)C(=O)N([C@H](C)CO)C[C@@H]2C)cc1,0,0,12.8,0,0,0,0,8.8
CC1(Cc2ccc(Cl)cc2)C(=O)Nc2ccc(S(=O)(=O)NC3CCCCC3)cc21 (stereo unspecified),0,0,8.3,0,0,-,0,0
O/N=C/c1ccccc1OCc1ccccc1F,0,0,0,0,0,0,-,-
COC(=O)c1cc2c(c3c4cc(C)ccc4n(S(=O)(=O)c4ccc(C)cc4)c13)C(=O)N(Cc1ccccc1OC)C2,0,0,-,0,0,-,-,-

# High-throughput results deposited in PubChem by The Scripps Research Institute Molecular Screening Center.
